Hits are enriched below; roughly 3.4% of the tested compounds scored in any of these assays.
FBW7 activator – activators of human E3 ligase FBW7. Q969H0. AlphaScreen FBW7–phospho-cyclin E peptide binding, activator screen. normalized activity (activation), % at 26.1 µM. hit rate 0.13% among 650,000. AID 1259310; in the data active = normalized activity above about 1.9%;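 note: purified mutant Fbw7 with reduced substrate affinity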
Target sequence (Q969H0 whole entry, looked up): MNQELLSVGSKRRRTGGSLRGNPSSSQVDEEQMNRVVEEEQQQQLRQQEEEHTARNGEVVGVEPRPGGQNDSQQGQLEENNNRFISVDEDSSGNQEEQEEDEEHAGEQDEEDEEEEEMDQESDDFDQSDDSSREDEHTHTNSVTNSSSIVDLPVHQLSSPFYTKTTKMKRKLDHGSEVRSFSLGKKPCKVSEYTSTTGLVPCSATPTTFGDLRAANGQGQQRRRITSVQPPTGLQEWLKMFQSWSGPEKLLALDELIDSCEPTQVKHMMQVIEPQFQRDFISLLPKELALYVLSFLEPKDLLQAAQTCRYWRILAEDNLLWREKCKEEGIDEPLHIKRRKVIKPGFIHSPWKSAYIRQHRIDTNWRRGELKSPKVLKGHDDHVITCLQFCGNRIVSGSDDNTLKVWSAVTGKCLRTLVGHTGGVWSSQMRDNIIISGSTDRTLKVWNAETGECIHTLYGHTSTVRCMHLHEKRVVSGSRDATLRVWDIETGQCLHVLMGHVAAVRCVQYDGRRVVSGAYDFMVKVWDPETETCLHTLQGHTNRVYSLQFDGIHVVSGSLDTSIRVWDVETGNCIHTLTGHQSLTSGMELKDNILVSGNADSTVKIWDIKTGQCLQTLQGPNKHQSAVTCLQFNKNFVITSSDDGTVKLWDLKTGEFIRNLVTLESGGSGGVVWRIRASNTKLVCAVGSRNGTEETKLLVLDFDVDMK
MITF inh – blocks human microphthalmia-associated transcription factor. inhibition, % at 2.6 µM. O75030. hit rate 0.91% among 650,000. AlphaScreen MITF homodimerization, bead proximity signal; in the data active = inhibition above about 50%;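 note: 0% = vehicle wells with protein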
GPR151 activ – activators of human GPR151. hit rate 1% among 650,000. activation, % at 11.2 µM. PathHunter beta-arrestin GPR151 cells, luminescence; in the data active = activation above about 4.9%;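 note: 0% = median of compound wells and 100% = cells with positive control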
TEAD-YAP block – TEAD-YAP interaction inhibition. HEK-TIYL cells, TEAD-Gal4/YAP UAS-luciferase luminescence. inhibition, % at 9.12 µM. hit rate 1.4% among 640,000; in the data active = inhibition above about 32%;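 note: 0% = median of test compound wells and 100% = reference inhibitor wells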
* marks the source's active call; other numbers are inactive results.

Results for CCCNC(=O)C1CC2CCCN2C12C(=O)Nc1ccccc12 (configuration not stated) ?
FBW7 activator: 0; MITF inh: -6; GPR151 activ: 2; TEAD-YAP block: 3

How did CCOC(=O)c1[nH]c2c(c1C)C(=O)CC(c1cccc(OC)c1)C2 (configuration not stated) do in these assays?
FBW7 activator: 0; MITF inh: -3; GPR151 activ: 1; TEAD-YAP block: 44*

Results for Fc1ccccc1C1CC(c2ccccc2)=NN1c1ccccc1 (configuration not stated) ?
FBW7 activator: 3.3*; MITF inh: 6; GPR151 activ: 0; TEAD-YAP block: 6

What do the screens show for `Cc1cccc(NC(=O)C(=O)NC2CCCCCC2)c1`?
FBW7 activator: 0; MITF inh: 0; GPR151 activ: -1; TEAD-YAP block: -52

How did C[C@H]1C(=O)N2CCN(CCc3ccccc3)C[C@@H]2C(=O)N1C do in these assays?
FBW7 activator: 0; MITF inh: 1; GPR151 activ: 1; TEAD-YAP block: 1

Results for COCCN(C(=S)Nc1ccccc1C)C(C)c1ccccn1 (configuration not stated) ?
FBW7 activator: 0; MITF inh: -4; GPR151 activ: 3; TEAD-YAP block: 1

What do the screens show for `COc1ccc(C)cc1S(=O)(=O)n1c(C)nc2ccccc21`?
FBW7 activator: 0; MITF inh: -1; GPR151 activ: -1; TEAD-YAP block: -14

Results for CCOC(=O)C1=CS/C(=C2/C(=S)C(C)(C)Nc3c(OCC)cccc32)S1 ?
FBW7 activator: 0; MITF inh: 53*; GPR151 activ: 0; TEAD-YAP block: -5

How did COC(=O)c1ccc(N=Cc2nc(-c3ccccc3F)oc2O)cc1 do in these assays?
FBW7 activator: 0; MITF inh: 8; GPR151 activ: -1; TEAD-YAP block: -2

What do the screens show for `O=C(NCCCN1CCc2ccccc2C1)Nc1ccc(Br)cc1`?
FBW7 activator: 3.1*; MITF inh: -10; GPR151 activ: 0; TEAD-YAP block: -15

What do the screens show for `CC(CCc1ccccc1)Nc1ncnc2sccc12` (configuration not stated)?
FBW7 activator: 0; MITF inh: 8; GPR151 activ: 2; TEAD-YAP block: 51*

Results for CCN(CC)CCCNC(=O)C1c2ccccc2C(=O)N(C)C1c1cn(C)c2ccccc12 (configuration not stated) ?
FBW7 activator: 1; MITF inh: 7; GPR151 activ: 1; TEAD-YAP block: 0

Results for Cc1ccc2onc(CNC(=O)N3CCN(c4ccccn4)CC3)c2c1 ?
FBW7 activator: 0; MITF inh: 2; GPR151 activ: 1; TEAD-YAP block: 9

Results for O=c1oc2cc(O)ccc2cc1-c1ccc(Cl)cc1 ?
FBW7 activator: 1; MITF inh: -17; GPR151 activ: -12; TEAD-YAP block: 42*

Results for CCCC(=O)NC(c1ccc(OC)cc1)c1ccc2cccnc2c1O (configuration not stated) ?
FBW7 activator: -2; MITF inh: 50; GPR151 activ: 1; TEAD-YAP block: 72*

What do the screens show for `CCOC(=O)CSC1=C(C#N)C(c2ccc(C)cc2)CC(=O)N1` (configuration not stated)?
FBW7 activator: 0; MITF inh: 9; GPR151 activ: -1; TEAD-YAP block: 1

What do the screens show for `O=C(CN1C(=O)C2CC=CCC2C1=O)NC(c1ccccc1)c1ccccc1` (configuration not stated)?
FBW7 activator: 0; MITF inh: 12; GPR151 activ: 1; TEAD-YAP block: 6

How did CN1/C(=C/C=C/c2cc(-c3ccc(Cl)cc3)cc(-c3ccc(Cl)cc3)[n+]2C)C(C)(C)c2ccccc21 do in these assays?
FBW7 activator: -1; MITF inh: 59*; GPR151 activ: 3; TEAD-YAP block: 94*

How did COc1cccc(-c2ocnc2C(=O)Nc2ccc(N3CCC(C)CC3)c(C(N)=O)c2)c1 do in these assays?
FBW7 activator: 9.2*; MITF inh: 7; GPR151 activ: 0; TEAD-YAP block: -6

What do the screens show for `COc1ccc(Cc2cnc(NC(=O)c3ccc(C)cc3)s2)cc1`?
FBW7 activator: 0; MITF inh: -6; GPR151 activ: 1; TEAD-YAP block: 50*

How did CCC(=O)NC(c1ccccc1)c1ccc2cccnc2c1O (configuration not stated) do in these assays?
FBW7 activator: -2; MITF inh: 35; GPR151 activ: 0; TEAD-YAP block: 82*

How did CCCOc1ccc(/C(O)=C2/C(=O)C(=O)N(CCN(CC)CC)C2c2ccc(Cl)cc2)cc1C (configuration not stated) do in these assays?
FBW7 activator: 0; MITF inh: 16; GPR151 activ: -1; TEAD-YAP block: 15

How did COc1ccc(-c2noc(CN(Cc3c(C)nn(C)c3C)C(C)C)n2)c(OC)c1OC do in these assays?
FBW7 activator: 0; MITF inh: 0; GPR151 activ: 0; TEAD-YAP block: 59*

How did Nn1cnnc1N/N=C/c1cc(Br)ccc1O do in these assays?
FBW7 activator: -1; MITF inh: 16; GPR151 activ: 0; TEAD-YAP block: 2

How did COc1ccc(OC)c(C2C(C#N)=C(N)Oc3c2ccc2ccccc32)c1 (configuration not stated) do in these assays?
FBW7 activator: 0; MITF inh: 5; GPR151 activ: -2; TEAD-YAP block: 51*

Results for COc1ccc(/C=C/C(=O)Nc2ncc(Cc3ccccc3)s2)cc1 ?
FBW7 activator: 0; MITF inh: 4; GPR151 activ: 0; TEAD-YAP block: -2

Results for COC(=O)c1ccc(NC(=O)CSc2nnc(CCC(=O)O)c(=O)[nH]2)cc1 ?
FBW7 activator: 0; MITF inh: 0; GPR151 activ: -2; TEAD-YAP block: 17

How did Cc1ncn(-c2ccc(Nc3ncc4cccc(-c5cnn(CCN6CCOCC6)c5)c4n3)cc2)n1 do in these assays?
FBW7 activator: 1; MITF inh: 35; GPR151 activ: 2; TEAD-YAP block: 29

Results for COc1ccc(S(=O)(=O)NCc2ccncc2)cc1 ?
FBW7 activator: 0; MITF inh: 10; GPR151 activ: 1; TEAD-YAP block: 43*

What do the screens show for `CCOC(=O)/C(C#N)=N\Nc1ccccc1OC`?
FBW7 activator: 0; MITF inh: -2; GPR151 activ: 0; TEAD-YAP block: -7

How did O=C1CC(c2ccc(Br)cc2)=NO1 do in these assays?
FBW7 activator: 0; MITF inh: 19; GPR151 activ: 0; TEAD-YAP block: -8

Results for O=c1cc2oc3cc(O)c(O)cc3c(-c3ccc4c(c3)OCO4)c-2cc1O ?
FBW7 activator: -1; MITF inh: 113*; GPR151 activ: -1; TEAD-YAP block: 18

Results for Oc1c(C(c2ccc(C(F)(F)F)cc2)N2CCCCC2)ccc2cccnc12 (configuration not stated) ?
FBW7 activator: 0; MITF inh: 9; GPR151 activ: -1; TEAD-YAP block: 83*

Screens from PubChem.
